Assay outcomes: PubChem BioAssay, several laboratories
BoNT A protease: inhibitors of Botulinum neurotoxin A light chain protease. 360,000 tested, 0.17% active. multiplex microsphere protease substrate cleavage, flow cytometry. inhibition, % at 10 µM; note: plate controls were buffer without enzyme for full effect and enzyme alone for no effect
BoNT F protease: blocks Botulinum neurotoxin F light chain protease. Multiplex microsphere protease cleavage assay, flow cytometry. AID 588497. inhibition, % at 10 µM. 360,000 tested, 0.22% active; in the data active = inhibition above about 35%, passing the limit was not always enough; inconclusive = no clear call, values can overlap the other calls; note: plate controls were buffer without enzyme for full effect and enzyme alone for no effect
Anthrax LF inh2: blocks Bacillus anthracis lethal factor protease. P15917. multiplex microsphere protease cleavage assay, LF. inhibition, % at 10 µM. 360,000 tested, 0.12% active; note: plate controls were buffer without enzyme for full effect and enzyme alone for no effect
MazF activator: increases E. coli MazEF RNase cleavage of RNA. activation, % at 20 µM. 350,000 tested, 0.32% active. FAM/BHQ RNA-DNA oligo cleavage fluorescence, 5 h. P0AE70; in the data active = activation above about 50%
Bead autofluor: compound fluorescence in toxin protease inhibitor counterscreen; fluorescence intensity (test concentration not listed); AID 624483; compound autofluorescence counterscreen, microsphere flow cytometry; hits give high values; 360,000 tested, 3.1% active; in the data active = fluorescence intensity above about 16000; inconclusive = no clear call, values can overlap the other calls
Active calls of the source: *. Most compounds without a hit are left out; they make up all but 3.6% or so of the library. Cut-off read from the data, not from the text of the source, unless noted: active = inhibition above about 30%; inconclusive = no clear call, values can overlap the other calls; inactive = below that.

Results for Cc1noc(/C=C/N(C)C)c1S(=O)(=O)N1CCC(C(=O)NC(C)(C)C)CC1 ?
BoNT A protease: 2; BoNT F protease: 4; Anthrax LF inh2: -3; MazF activator: 16; Bead autofluor: 5142

Results for C=CC[C@H](CC(=O)NCCO)C(=O)NCCOC(=O)[C@@H](CC=C)CC(=O)OC(C)(C)C ?
BoNT A protease: 1; BoNT F protease: -3; Anthrax LF inh2: 1; MazF activator: 10; Bead autofluor: 2939

What do the screens show for `CCOc1ccc(N/C=C/C(=O)c2ccc(OC)cc2)c([N+](=O)[O-])c1`?
BoNT A protease: -2; BoNT F protease: -6; Anthrax LF inh2: 0; MazF activator: 91*; Bead autofluor: 10956

Results for CCOC(=O)c1nn(-c2ccc(F)cc2)cc1O ?
BoNT A protease: 0; BoNT F protease: -1; Anthrax LF inh2: 2; MazF activator: 2; Bead autofluor: 3932

How did Cc1ccc([C@@H]2CC(=O)[C@@H]3CN(S(=O)(=O)c4ccc(C)cc4)[C@H](c4ccccc4)C[C@@H]3N2S(=O)(=O)c2ccc(Cl)cc2)cc1 do in these assays?
BoNT A protease: -1; BoNT F protease: -7; Anthrax LF inh2: -4; MazF activator: -21; Bead autofluor: 4691

How did O=C(NCCc1ccccc1)C1CCCN(C(=O)NC2CCCCC2)C1 (stereo not given) do in these assays?
BoNT A protease: inconclusive; BoNT F protease: 1; Anthrax LF inh2: -4; MazF activator: 2; Bead autofluor: 22227*

Results for CC(=O)Nc1ccc(CN(C)c2c(C)nc3ccc(C(=O)NCCc4ccccn4)cn23)cc1 ?
BoNT A protease: 0; BoNT F protease: 6; Anthrax LF inh2: -1; Bead autofluor: 2776

Results for CC(=O)OCC(=O)c1c[nH]c2ccccc12 ?
BoNT A protease: 0; BoNT F protease: -6; Anthrax LF inh2: -3; MazF activator: -4; Bead autofluor: 5991

Results for CCN1Cc2c(/C=C/c3ccccc3)nc3ccc(OC)cc3c2N(c2cccc(Cl)c2)C1 ?
BoNT A protease: 53*; BoNT F protease: -8; Anthrax LF inh2: 13; MazF activator: -16; Bead autofluor: 4228

Results for O=c1[nH]c(Cc2ccccc2)nc2c1oc1ccccc12 ?
BoNT A protease: 0; BoNT F protease: 1; Anthrax LF inh2: -1; MazF activator: -12; Bead autofluor: 21955*

How did COc1ccc2nc(C)cc(N3CCOCC3)c2c1 do in these assays?
BoNT A protease: 2; BoNT F protease: 5; Anthrax LF inh2: -6; MazF activator: 2; Bead autofluor: 19626*

How did C=CCn1c(O)c(C(C)=NCCN2CCOCC2)c(=O)[nH]c1=O do in these assays?
BoNT A protease: 3; BoNT F protease: 3; Anthrax LF inh2: 5; MazF activator: 4; Bead autofluor: 21797*

How did Cc1cccc(-c2noc(CCCC(=O)N3CCOCC3)n2)c1 do in these assays?
BoNT A protease: 7; BoNT F protease: 5; Anthrax LF inh2: -6; MazF activator: -3; Bead autofluor: 21401*

What do the screens show for `CCS(=O)(=O)N1Cc2cc(C(=O)N(C)C)nc(-c3cccc(-c4ccc(F)cc4)c3)c2[C@@H]1CCO`?
BoNT A protease: 0; BoNT F protease: 4; Anthrax LF inh2: -6; Bead autofluor: 5676

Results for CCc1nnc(SCCSc2nnc(CC)n2N)n1N ?
BoNT A protease: 0; BoNT F protease: 2; Anthrax LF inh2: -1; MazF activator: 1; Bead autofluor: 2392

What do the screens show for `CC(NC(=O)c1ccco1)C1CCCO1` (stereo not given)?
BoNT A protease: 0; BoNT F protease: -5; Anthrax LF inh2: 1; MazF activator: -13; Bead autofluor: 7703

Results for CC(C)S(=O)(=O)NC(=O)C1(C)CCN1C(=O)Cc1ccccc1Cl (stereo not given) ?
BoNT A protease: 0; BoNT F protease: -5; Anthrax LF inh2: 1; Bead autofluor: 3615

What do the screens show for `O=c1cc(-c2ccccc2)c2c(O)cc(O)cc2o1`?
BoNT A protease: 0; BoNT F protease: 3; Anthrax LF inh2: 18; MazF activator: 6; Bead autofluor: 3294

How did Cc1ccc(NC(=O)c2cc(C)on2)cc1 do in these assays?
BoNT A protease: 6; BoNT F protease: 4; Anthrax LF inh2: 1; MazF activator: 3; Bead autofluor: 20978*

How did COc1ccc(-c2c(NC(=O)CC(C)C)n(C)c3ccccc3c2=O)cc1OC do in these assays?
BoNT A protease: 0; BoNT F protease: -10; Anthrax LF inh2: 33*; MazF activator: -2; Bead autofluor: 3179

What do the screens show for `CCCCc1nnc(SCCSc2nnc(CCCC)n2N)n1N`?
BoNT A protease: 0; BoNT F protease: -1; Anthrax LF inh2: -1; MazF activator: 5; Bead autofluor: 23554*

Results for Nc1c(S(=O)(=O)c2cccs2)c2nc3ccccc3nc2n1CC1CCCO1 (stereo not given) ?
BoNT A protease: 3; BoNT F protease: 4; Anthrax LF inh2: 1; MazF activator: 4; Bead autofluor: 22380*

What do the screens show for `CCN(CCCNC(=O)C1CCC(=O)N1Cc1ccccc1Cl)c1cccc(C)c1` (stereo not given)?
BoNT A protease: -17; BoNT F protease: -25; Anthrax LF inh2: -4; MazF activator: -6; Bead autofluor: 30276*

What do the screens show for `O=C1CCCc2c1[nH]c1ccc(CN3CCCCC3)cc21`?
BoNT A protease: 0; BoNT F protease: -2; Anthrax LF inh2: -2; MazF activator: -4; Bead autofluor: 23077*

What do the screens show for `CCOC(=O)C1CCCN(C(=O)/C(=C/c2ccco2)NC(=O)c2ccccc2)C1` (stereo not given)?
BoNT A protease: -3; BoNT F protease: -8; Anthrax LF inh2: 31*; MazF activator: 1; Bead autofluor: 3868

What do the screens show for `CS(=O)(=O)c1ccc(NS(=O)(=O)c2ccc(Cl)c(C(=O)NCc3ccco3)c2)cc1`?
BoNT A protease: -1; BoNT F protease: 4; Anthrax LF inh2: -4; MazF activator: -26; Bead autofluor: 3086

What do the screens show for `CN1c2ccccc2-c2ccccc2S1(=O)=O`?
BoNT A protease: 0; BoNT F protease: -1; Anthrax LF inh2: -9; MazF activator: 7; Bead autofluor: 3925

What do the screens show for `O=C(CN1CCN(c2ccccn2)CC1)Nc1ccc(Cl)c(C(F)(F)F)c1`?
BoNT A protease: 0; BoNT F protease: -5; Anthrax LF inh2: -2; MazF activator: 11; Bead autofluor: 2411

Results for Cn1ccnc1SCC(=O)c1cccc(Br)c1 ?
BoNT A protease: 0; BoNT F protease: -5; Anthrax LF inh2: 1; MazF activator: 6; Bead autofluor: 19955*

Results for C(=N\n1cnnc1)/c1ccccn1 ?
BoNT A protease: -1; BoNT F protease: -2; Anthrax LF inh2: 3; MazF activator: 6; Bead autofluor: 10185

What do the screens show for `CC(=O)c1ccc(OC2(C)CCN(CCOc3ccc(C)cc3)C2)cc1` (stereo not given)?
BoNT A protease: 0; BoNT F protease: -11; Anthrax LF inh2: -5; Bead autofluor: 3050

Results for CC(C)CC1C(=O)N(Cc2cn(CCC3OCCO3)nn2)CCS(=O)(=O)N1Cc1ccc(-c2ccc(F)nc2)cc1 (stereo not given) ?
BoNT A protease: 0; BoNT F protease: -4; Anthrax LF inh2: -1; MazF activator: -8; Bead autofluor: 3117
